The campaign covered roughly 59,000 compounds. About 6,500 (11%) were called active. Another 15% or so got no clear call; they are omitted. Cut-off read from the data, not from the text of the source: active = max dye-equivalent concentration above about 10 nM; inconclusive = mostly about 1.1 nM to 9.6 nM; inactive = weaker than that. The entries come from a sample that favours actives as a whole.

A short description of the assay: qHTS Assay for Spectroscopic Profiling in A350 Spectral Region. To be noted: Compound autofluorescence, 340/450 nm, Alexa 350 dye-equivalents; active compounds read high. (In general: Quantitative high-throughput screening tests each substance at several concentrations.)
For the molecule `CC(C)c1nnc(NC(=O)C2CCCN2S(=O)(=O)c2ccc(Cl)cc2)s1` (configuration not stated), the max dye-equivalent concentration entry is “inactive”.

Take `O=S(=O)(Nc1ccccn1)c1ccc(Oc2ccccc2)cc1`: the max dye-equivalent concentration result was “inactive”.

For `CC(C(=O)O)N1C(=O)c2cccc3cccc1c23` (configuration not stated), the max dye-equivalent concentration was 14 nM (active).

As for `CN(C)CCCNc1c2c(c(C#N)c3nc4ccccc4n13)CCC2`, the max dye-equivalent concentration is 94 nM (active).

Take `O=C(CC(NS(=O)(=O)c1ccc(Cl)cc1)c1ccco1)NC1CCCC1` (configuration not stated): the max dye-equivalent concentration result was “inactive”.

In the case of `CCCCn1c(SCC(=O)NCCc2ccc(OC)c(OC)c2)nc2c1c(=O)n(C)c(=O)n2C`, the max dye-equivalent concentration result is “inactive”.

`Cc1ccc(S(=O)(=O)c2nc(NCCCn3ccnc3)sc2Cl)cc1`: the max dye-equivalent concentration entry is “inactive”.

As to `CC(=O)N1CCN(CCN=CC2=C(O)CC(C)(C)CC2=O)CC1`, the max dye-equivalent concentration result is “inactive”.

On to `O=C(O)c1cscn1`, for which the max dye-equivalent concentration entry was “inactive”.

As to `O=S(=O)(NCc1cccnc1)c1ccc(Br)s1`, the max dye-equivalent concentration result was “inactive”.

Consider `CC(C)Cc1nc(N2CCOCC2)c(C#N)c2c1CCC2`, for which the max dye-equivalent concentration is 62 nM (active).

`COC(=O)c1cn(CC(=O)NCc2cccs2)c2ccccc12`: the max dye-equivalent concentration entry was “inactive”.

Consider `CCOC(=O)CSc1nnc(CNC(=O)c2cccs2)n1-c1cc(OC)ccc1OC`, for which the max dye-equivalent concentration entry is “inactive”.

With `Cc1cc(NC(=O)c2cnn3cccnc23)n(-c2ccccc2)n1`, the max dye-equivalent concentration entry is “inactive”.

Regarding `O=C(Nc1c[nH]c(=O)[nH]c1=O)Oc1ccccc1`, the max dye-equivalent concentration entry is “inactive”.

With `C=CCn1c2ccccc2c2nnc(SC(CC)C(=O)Nc3nc(C)c(C(=O)OCC)s3)nc21` (configuration not stated), the max dye-equivalent concentration is 56 nM (active).

`CC(=NCc1ccc2c(c1)OCO2)C1=C(O)c2ccccc2C1=O`: the max dye-equivalent concentration entry is “inactive”.

On to `CCn1ccnc1C[C@@H]1COc2ccccc2O1`, for which the max dye-equivalent concentration entry is “inactive”.

For the molecule `COc1ccccc1C(=O)n1nc(-c2ccccc2)nc1N`, the max dye-equivalent concentration entry was “inactive”.

In the case of `CC(=O)O[C@]1(C(C)=O)CC[C@@H]2[C@@H]3C=C(C)C4=CC(=O)CC[C@@]4(C)[C@H]3CC[C@]21C`, the max dye-equivalent concentration result is “inactive”.

Turning to `O=C(c1cccc(F)c1)N1CCC2(CC1)CCN(c1ccccc1)CC2`, the max dye-equivalent concentration entry was “inactive”.

On to `Cc1ccc(C(CC(=O)O)Nc2nc(N3CCCCC3)nc(N3CCCCC3)n2)cc1` (configuration not stated), for which the max dye-equivalent concentration result is “inactive”.

With `N#Cc1ccccc1-c1ccc2ncnc(NCc3cccnc3)c2c1`, the max dye-equivalent concentration result is “inactive”.

In the case of `COc1ccc(OCC(=O)OCCN(C)C)cc1`, the max dye-equivalent concentration result was “inactive”.

In the case of `O=C(c1cccs1)N1CCCC(c2nc(-c3ccc(F)cc3)no2)C1` (configuration not stated), the max dye-equivalent concentration entry was “inactive”.

With `Cc1cc(=O)[nH]c(SCC(=O)N2c3ccccc3CC2C)n1` (configuration not stated), the max dye-equivalent concentration result was “inactive”.

In the case of `S=c1c2[nH]cnc2ncn1CCSc1ncnc2nc[nH]c12`, the max dye-equivalent concentration result is “inactive”.

Take `CS(=O)(=O)N(CC(=O)N1CCN(c2cccc(Cl)c2)CC1)c1ccccc1`: the max dye-equivalent concentration entry is “inactive”.

On to `C=CCn1c(SCC(=O)Nc2nc3ccccc3s2)nnc1-c1ccccc1O`, for which the max dye-equivalent concentration result is “inactive”.

As for `CCn1c2c(c3ccc(OC)cc31)CCCC2=O`, the max dye-equivalent concentration is 11 nM (active).

With `COC(=O)COc1ccc(S(=O)(=O)Nc2ccc(NC(C)=O)cc2)cc1`, the max dye-equivalent concentration result is “inactive”.

Regarding `COCCNC(=O)C(c1ccc(C)o1)N(Cc1ccccc1)C(=O)Cn1nnc2ccccc21` (configuration not stated), the max dye-equivalent concentration entry was “inactive”.

With `CS(=O)(=O)c1ccc2nc(NC(=O)CN3CCCCCC3)sc2c1`, the max dye-equivalent concentration entry is “inactive”.

Regarding `COc1cccc(Cn2c(=O)c(-c3cc(F)cc(F)c3)nc3cnc(OC)nc32)c1`, the max dye-equivalent concentration result was “inactive”.

Take `O=C(CS(=O)(=O)Cc1ccccc1)NCC1CCCO1` (configuration not stated): the max dye-equivalent concentration result was “inactive”.

Turning to `Cc1ccccc1N1C(=O)C2ON(c3ccccc3)C(c3ccncc3)C2C1=O` (configuration not stated), the max dye-equivalent concentration entry was “inactive”.

Consider `Cc1ccc2c(c1)c1ncnc(N3CCc4ccccc4C3)c1n2C`, for which the max dye-equivalent concentration was 140 nM (active).

With `O=C(c1cc(C(F)(F)F)cc(C(F)(F)F)c1)N1CCC2(CCCN(Cc3ccncc3)C2)CC1`, the max dye-equivalent concentration entry is “inactive”.

In the case of `CCOC(=O)c1c(N)c(C#N)nn1-c1ccccc1C(=O)OC`, the max dye-equivalent concentration entry is “inactive”.

Regarding `O=c1c(-c2cccs2)nc2cnc(Oc3ccccc3)nc2n1-c1ccccc1`, the max dye-equivalent concentration was 21 nM (active).

Take `O=C(O)[C@@H](S)[C@H](S)C(=O)O`: the max dye-equivalent concentration result was “inactive”.

Turning to `c1ccc2c(CNn3cnnc3)cccc2c1`, the max dye-equivalent concentration entry is “inactive”.

For the molecule `CCCCOC(=O)c1[nH]c(C)c(C(=O)OC)c1C`, the max dye-equivalent concentration was 450 nM (active).

For `COC(=O)c1sc(=S)n(-c2ccccc2)c1N`, the max dye-equivalent concentration entry is “inactive”.

As to `C=CCn1c(SCc2cc(C(=O)OC)c(C)o2)nnc1-c1ccncc1`, the max dye-equivalent concentration entry was “inactive”.

Turning to `Cc1cc(Br)ccc1NC(=O)C1CCCO1` (configuration not stated), the max dye-equivalent concentration result was “inactive”.

Turning to `C[C@H](CCC(=O)NCC(=O)O)[C@H]1CC[C@H]2[C@H]3[C@@H](C[C@@H](O)[C@]12C)[C@]1(C)CC[C@H](O)C[C@@H]1C[C@@H]3O`, the max dye-equivalent concentration entry is “inactive”.

Consider `CCc1c(C)nc2ncnn2c1N1CCC(C(=O)NCc2ccc3c(c2)OCO3)CC1`, for which the max dye-equivalent concentration entry was “inactive”.

`COC(=O)c1ccc(C2CC(=O)Nc3cc(OC)c(OC)cc32)cc1` (configuration not stated): the max dye-equivalent concentration result is “inactive”.

For the molecule `Fc1ccc(-c2ccc(-c3nn4c(-c5ccco5)nnc4s3)o2)cc1`, the max dye-equivalent concentration is 68 nM (active).

As for `O=C1CC(c2cccc(F)c2)C2=C(CCCC2=O)N1` (configuration not stated), the max dye-equivalent concentration result is “inactive”.

For `CC(C)c1ccc(NC(=O)NC2CCCCC2)cc1`, the max dye-equivalent concentration entry is “inactive”.

Source of the values: PubChem BioAssay AID590 (National Center for Advancing Translational Sciences (NCATS), 2007).
